TEAD-YAP block: TEAD-YAP interaction inhibition. HEK-TIYL cells, TEAD-Gal4/YAP UAS-luciferase luminescence. inhibition, % at 9.12 µM. 640,000 compounds, 1.4% hits; in the data active means inhibition above about 32%
FBW7 activator: activators of human E3 ligase FBW7. Q969H0. AlphaScreen FBW7–phospho-cyclin E peptide binding, activator screen. normalized activity (activation), % at 26.1 µM. 650,000 compounds, 0.13% hits. AID 1259310; in the data active means normalized activity above about 1.9%;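 further: purified mutant Fbw7 with reduced substrate affinity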
Target sequence (Q969H0 whole entry, looked up): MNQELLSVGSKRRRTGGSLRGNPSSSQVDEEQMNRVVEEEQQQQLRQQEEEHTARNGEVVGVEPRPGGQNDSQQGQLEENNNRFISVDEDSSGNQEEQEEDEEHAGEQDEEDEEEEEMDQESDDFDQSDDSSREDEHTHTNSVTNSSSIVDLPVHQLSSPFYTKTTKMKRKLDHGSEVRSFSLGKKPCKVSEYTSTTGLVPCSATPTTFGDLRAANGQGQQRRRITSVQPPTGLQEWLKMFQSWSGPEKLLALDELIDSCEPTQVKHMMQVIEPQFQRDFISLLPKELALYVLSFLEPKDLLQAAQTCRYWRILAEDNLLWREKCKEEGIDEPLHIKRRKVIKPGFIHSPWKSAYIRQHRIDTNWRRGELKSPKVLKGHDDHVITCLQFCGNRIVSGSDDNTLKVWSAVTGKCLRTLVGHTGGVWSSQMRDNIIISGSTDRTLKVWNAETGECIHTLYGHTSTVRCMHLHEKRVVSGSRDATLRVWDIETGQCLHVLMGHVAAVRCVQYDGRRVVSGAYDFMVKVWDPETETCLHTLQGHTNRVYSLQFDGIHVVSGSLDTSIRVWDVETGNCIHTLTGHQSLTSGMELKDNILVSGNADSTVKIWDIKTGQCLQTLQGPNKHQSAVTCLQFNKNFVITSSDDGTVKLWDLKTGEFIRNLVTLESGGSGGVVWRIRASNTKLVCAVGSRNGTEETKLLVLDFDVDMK
GPR151 activ: activates the human receptor GPR151; PathHunter beta-arrestin GPR151 cells, luminescence; activation, % at 11.2 µM; 650,000 compounds, 1% hits; AID 1508602; in the data active means activation above about 4.9%
MITF primary: human MITF inhibition, primary screen | AID 1259374 | 650,000 compounds, 0.91% hits | inhibition, % at 2.6 µM | O75030 | AlphaScreen MITF homodimerization, bead proximity signal; in the data active means inhibition above about 50%
Each line names hits and unclear results; the compound was inactive in the other large screens. The list is not random: actives were taken first. Their share in the collection is about 3.4%.

Fc1cc(-c2ccnc(Nc3ccc(-c4ncn[nH]4)cc3)n2)cc(N2CCOCC2)c1	TEAD-YAP block 74
O=C(O)c1cnn(-c2ccccc2)c1-n1cccc1CNCc1ccc(F)cc1	none
COc1ccc(-c2nc3ncnc(NCCOc4ccccc4)c3[nH]2)cn1	TEAD-YAP block 36
COCCn1c(=O)n(CC(=O)N2CCC(C(N)=O)CC2)c2cccnc21	FBW7 activator 5.7
Cc1cccc(NC(=O)CC(NCCO)C(=O)O)c1 (stereo not drawn)	none
COc1ccc(N=C(NN)c2ccc3ccccc3n2)cc1	TEAD-YAP block 91.0
COc1cc2c(cc1OC)C(C(=O)N1CCCC(C)C1)C1c3ccccc3CCN1C2=O (stereo not drawn)	none
O=C(NC1CC1)c1ccc(-c2nc(NCCN3CCOCC3)c3ncn(-c4ccsc4)c3n2)cc1	TEAD-YAP block 37
O=C1c2cccc([N+](=O)[O-])c2C(=O)N1c1ccc(Oc2cccc3ccccc23)cc1	TEAD-YAP block 73.7
COc1ccc(CN2CCN(S(=O)(=O)c3ccc(NC(C)=O)cc3)CC2)cc1OCc1ccccc1	TEAD-YAP block 35
Nc1c(C(=O)c2ccccc2)sc2nc3c(c(-c4cccs4)c12)CCCC3	none
Cc1cc(C)c(C(=O)Nc2cccc([N+](=O)[O-])c2)c(C)c1	none
CC(C)OCc1cc(CN2CCN(C)CC2)c(O)c2ncccc12	MITF primary 94
N#Cc1c(NC(=O)COC(=O)CN2C(=O)c3ccccc3C2=O)sc2c1CCCC2	none
COC(=O)C1=C(C)N(Cc2ccccc2)C(=O)/C1=C\c1ccccc1Cl	none
COc1ccc(CCNC(=O)c2ccc3nc(Nc4ccc5ncccc5c4)sc3c2)cc1	TEAD-YAP block 32
COc1cc(OC)cc(C(=O)NC(C(=O)NCCc2ccccn2)C(C)C)c1 (stereo not drawn)	none
Cc1ccc(C)c(N2CCN(C(=O)c3ccc(S(=O)(=O)c4ccccc4Cl)c([N+](=O)[O-])c3)CC2)c1	none
Cc1sc2nc(C3CC3)nc(SCC(=O)NC3CCCC3)c2c1C	none
CCOC(=O)C(=CNC1CC(C)(C)NC(C)(C)C1)C(=O)OCC	none
C/C(=N\NC(=O)COc1ccccc1-c1ccccc1)c1ccc(O)cc1O	TEAD-YAP block 59
CCN(C(=O)Cn1ncc2c1-c1cc(C)ccc1OC2)c1ccccc1F	none
O=C(NC1CC1)c1ccc(-c2nc(NCCO)c3ncn(C4CCCCC4)c3n2)cc1	none
O=C1CCCC2=C1C(c1cccc(Br)c1)Nc1ccc(C(=O)c3ccccc3)cc1N2 (stereo not drawn)	TEAD-YAP block 68
CSc1nnc(NC(=O)c2ccc(C(C)(C)C)cc2)s1	TEAD-YAP block 32
O=C(Nc1ccc(-c2ccccc2)cc1[N+](=O)[O-])c1ccccc1Br	none
c1ccc(Nc2nc(N3CCCCC3)c3ccccc3n2)cc1	TEAD-YAP block 41.9
COc1ccc(CCNC(=O)C(=O)Nc2cccc(C(F)(F)F)c2)cc1	none
c1ccc(CN2CCC(Nc3cc(-c4csc5ccccc45)ncn3)CC2)cc1	none
O=S(=O)(c1ccc2c(c1)OCCO2)N1CCN(Cc2nnc(-c3ccccc3)o2)CC1	none
CCc1cc2c(=O)c(Oc3ccc(Cl)cc3)c(C)oc2cc1OCC(N)=O	none
O=C(NC1CCCCC1)c1ccc(NS(=O)(=O)c2cc(Cl)sc2Cl)cc1	none
CC1CCc2c(sc3nnn(CC(=O)NCc4cccs4)c(=O)c23)C1 (stereo not drawn)	TEAD-YAP block 43
CC(C)n1cnc2c(NCc3nc4ccccc4[nH]3)nc(N3CCC(N4CCOCC4)CC3)nc21	TEAD-YAP block 63
O=C(c1ccc(S(=O)(=O)c2ccc(Br)cc2)c([N+](=O)[O-])c1)N1CCCC1	TEAD-YAP block 32
CC(=O)c1ccc(NC(=O)Nc2ccc(S(=O)(=O)N3CCCC3)cc2)cc1	none
CCCNc1ccc2ncc(-c3cccc(C(C)=O)c3)n2n1	TEAD-YAP block 34
CCN1/C(=C/c2sc3ccccc3[n+]2CCO)Sc2ccccc21	TEAD-YAP block 38.4
CC(=O)c1cccc(-c2nc(NCCO)c3ncn(CCN4CCCC4=O)c3n2)c1	none
Clc1cccc(-c2cnn3c(N4CCOCC4)ccnc23)c1	TEAD-YAP block 77
CN(C)CCN(C(=O)CCl)C1CCS(=O)(=O)C1 (stereo not drawn)	none
CCCCOc1ccc(C(=O)Nc2c(C(N)=O)oc3ccccc23)cc1	none
COc1cccc(C(=O)Nc2ccc(OC(C)C)cc2)c1	TEAD-YAP block 75
O=C(Nc1nnc(-c2ccc(Cl)cc2)s1)c1cc(Cl)ccc1Cl	none
CSC1=NSC2=NC(=O)/C(=C\c3ccc([N+](=O)[O-])o3)C(=N)N12	MITF primary 85
CC(C)(C)NCCCOc1ccc(C(C)(C)C)cc1	none
O=C(Nc1nc2ccc(Br)cc2s1)c1ccccc1Cl	none
COCCNC(=O)Cn1c(=O)n(Cc2ccccc2)c(=O)c2c3c(sc21)CCC3	none
CCCN1C(=O)c2cc(C(=O)NCc3ccc(F)cc3)ccc2C1O (stereo not drawn)	none
CCOC(=O)c1c(N)sc(C(=O)Nc2ccc(OC)cc2)c1C	TEAD-YAP block 41.7
COc1cccc(/C=N\Nc2cc(C)c3ccccc3n2)c1OC	TEAD-YAP block 60
CCc1cc(-c2n[nH]c(C)c2-c2nc3ccccc3s2)c(O)cc1OC	TEAD-YAP block 35.0

High-throughput results deposited in PubChem by The Scripps Research Institute Molecular Screening Center.
